According to PubChem BioAssay (NCATS):
Several values for one entry are separate records, joined by “and”; a condition that tells them apart may be missing. Equal entries are not always repeated. Inconclusive results are not listed. Activity calls are given as the source filed them. Unless noted, the call rests on the fitted dose curve; in most records, active means well fitted curve in the direction sought with a large enough effect; inconclusive means small, poorly fitted or top-dose-only effect, or another doubt; inactive means no such curve, though single readings can be large; an effect the other way counts as inactive or inconclusive.

How the values were obtained:
[1] = Cell Viability - Jurkat (AID 426;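 active means dose-dependent loss of cell ATP signal giving a full or clear fitted curve, ranked by lower potency value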;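 further: potency means the concentration at half of the fitted maximal effect; cells exposed to compound for 40 hours at 37 °C before ATP read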); details: qHTS
Summary of the method: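 Cytotoxicity was scored as loss of cellular ATP, measured by luciferase-based luminescence, in Jurkat clone E6-1 cells after 40 h compound treatment; tamoxifen and doxorubicin served as positive controls.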

[2] = Cell Viability - Hek293 (AID 427;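 active means compounds whose dose-response curve shows a full or clear partial loss of cell viability, called from curve shape rather than a numeric limit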;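 further: potency means the concentration at half of the fitted maximal effect; cells exposed to compound for 40 hours at 37 °C before reading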); details: qHTS
Summary of the method: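 qHTS, human embryonic kidney (adenovirus-transformed) cells; 40 hr cpd, 37 °C; CellTiter-Glo ATP luminescence. Norm: DMSO = 0, 100 uM tamoxifen = 100% inhibition. Hill-fit AC50.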

[3] = Cellular Toxicity (caspase-3) H-4-II-E (AID 663); details: H-4-II-E rat hepatoma, scaled: DMSO 0%, 100 µM tamoxifen 100%; series mostly up to 92.2 µM;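 further: cells exposed to compound for 16 hr before readout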
Summary of the method: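 Caspase 3/7 activation measured in H-4-II-E cells in complete culture medium after 16 hr treatment at 37 °C, using luciferase-coupled substrate readout; AC50 values come from Hill-equation fits of normalized concentration-response data.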

[4] = Cellular Toxicity (caspase-3) N2a (AID 665); details: N2a cells, luminescence, normalized: DMSO 0%, 10 µM staurosporine 100%; at 92.2 µM (top of the series);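 further: compound exposure lasted 16 h at 37 °C before readout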
Summary of the method: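 Concentration-response qHTS: compound-induced caspase-3/7 luminescence in N2a cells (16 h, 37 °C), relative to DMSO and 10 uM staurosporine controls; AC50 obtained using the standard Hill equation.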

[5] = MultiTox-Fluor Cytotoxicity Assay - LYMP1-001 - Dead Cells (AID 946); details: LYMP1-001 lymphoblastoid cells, dead-cell protease fluorescence; series mostly up to 92.2 µM
Summary of the method: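 Seed 2500 LYMP1-001 cells/well, incubate 5 hr at 37 C; add compound, 16 hr at 37 C; add MultiTox-Fluor reagent, 60 min RT; read dead-cell fluorescence Ex/Em=485/520. Normalize to DMSO and 15 uM tetraoctylammonium bromide.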

[6] = Cell Viability - LYMP1-002 - Assay at 16 hr (AID 948); details: LYMP1-002 lymphoblastoid cell viability; series mostly up to 92.2 µM;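 further: 0% = DMSO alone and full effect = 92 µM tetraoctylammonium bromide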
Summary of the method: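 Human lymphoblastoid cells (LYMP1-002), 2500/well, were preincubated 5 hr at 37 C, then exposed to compounds for 16 hr at 37 C in complete medium. Cellular ATP was read by CellTiter-Glo luminescence after 30 min at room temperature; AC50 from Hill fits.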

[7] = MultiTox-Fluor Cytotoxicity Assay - LYMP1-003 - Dead Cells (AID 961); details: LYMP1-003 lymphoblastoid cells, dead-cell protease fluorescence; series mostly up to 92.2 µM; further: nearly all actives have a fitted effect of over 70% in size
Summary of the method: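 LYMP1-003 lymphoblastoid, 2500 cells/well, 5 hr settle then 16 hr cpd at 37 C; MultiTox-Fluor reagent 60 min RT; Ex/Em 485/520 dead-cell signal; norm. DMSO = 0%, 15 uM tetraoctylammonium bromide = 100%; Hill AC50.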

[8] = Cell Viability - LYMP1-003 - Assay at 24 hr (AID 963); details: LYMP1-003 lymphoblastoid cell viability; series mostly up to 92.2 µM;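 further: plate controls were DMSO only for no effect and tetraoctylammonium bromide positive control for full effect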
Summary of the method: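 The lymphoblastoid line was treated with titrated compounds for 24 hours, and viable cell number estimated from luciferase-based ATP luminescence.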

[9] = Cell Viability - LYMP2-011 (AID 969); details: LYMP2-011 lymphoblastoid cells viability; series mostly up to 92.2 µM;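 further: 0% = DMSO only and full inhibition = 92 µM tetraoctylammonium bromide; nearly all actives have a fitted effect of over 60% in size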
Summary of the method: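 Cells seeded at 2500 per well rest 5 hr before compound addition, then incubate 24 hr at 37 C. CellTiter-Glo reagent is added for 30 min at room temperature before luminescence detection.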

[10] = Cell Viability - LYMP2-013 (AID 970); details: LYMP2-013 lymphoblastoid cells viability; series mostly up to 92.2 µM;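 further: 0% = DMSO only and full inhibition = tetraoctylammonium bromide control; nearly all actives have a fitted effect of over 55% in size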
Summary of the method: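 In complete culture medium, human lymphoblastoid cells were dosed for 24 hr at 37 C, with tetraoctylammonium bromide (6.4pM to 92 uM) as positive control. Viability reflects luciferase-based ATP signal; AC50 derived from concentration-response curves.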

[11] = Cell Viability - LYMP2-023 (AID 975); details: LYMP2-023 lymphoblastoid cell viability; series mostly up to 92.2 µM;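 further: cellular ATP measured by luciferase luminescence as viability proxy; plate controls were DMSO only for no effect and 92 µM tetraoctylammonium bromide control for full effect; nearly all actives have a fitted effect of over 55% in size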
Summary of the method: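 In this qHTS, ATP-based luciferase luminescence (CellTiter-Glo) is quantified in human lymphoblastoid cells after 24 hr compound treatment at 37 C; tetraoctylammonium bromide serves as positive control. Concentration-response curves are Hill-fitted to give AC50.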

[12] = Cell Viability - LYMP2-025 (AID 976); details: LYMP2-025 lymphoblastoid cell viability; series mostly up to 92.2 µM;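 further: plate controls were DMSO only for no effect and tetraoctylammonium bromide control for full effect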
Summary of the method: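 Luminescent ATP readout after 24 hr treatment of a human lymphoblastoid line (LYMP2-025, 2500 cells/well, 37 C). Reagent developed 30 min at room temperature; AC50 fitted with the Hill equation.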

[13] = Cell Viability - LYMP2-006 (AID 978); details: LYMP2-006 lymphoblastoid cell viability, qHTS; series mostly up to 92.2 µM; further: on the % scale 0 is the no-effect control and ±100 the full control effect; nearly all actives have a fitted effect of over 60% in size
Summary of the method: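 Human lymphoblastoid cells, 2500 per well, were preincubated 5 hr at 37 C, then exposed to compounds for 24 hr at 37 C in complete medium. Viability was read as intracellular ATP by CellTiter-Glo luminescence; AC50 from Hill-equation fits of qHTS concentration-response data.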

[14] = Cell Viability - LYMP2-008 (AID 980); details: LYMP2-008 lymphoblastoid cell viability, qHTS; series mostly up to 92.2 µM; further: on the % scale 0 is the no-effect control and ±100 the full control effect; nearly all actives have a fitted effect of over 60% in size
Summary of the method: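 Measured: ATP-dependent luminescence, proportional to viable cell number, in human lymphoblastoid cells treated 24 hr with compound in complete culture medium. Values are AC50s from Hill-equation modelling of qHTS titrations.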

[15] = Cell Viability - LYMP2-018 (AID 985); details: LYMP2-018 lymphoblastoid cells, viability (qHTS); series mostly up to 92.2 µM;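 further: plate controls were DMSO only for no effect and tetraoctylammonium bromide at 92 µM for full effect; nearly all actives have a fitted effect of over 50% in size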
Summary of the method: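 In this qHTS viability assay, cells are treated for 24 hr and cellular ATP is quantified by luciferase-based luminescence, with tetraoctylammonium bromide as positive control.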

[16] = Cell Viability - LYMP2-026 (AID 989); details: LYMP2-026 lymphoblastoid cell viability, qHTS; series mostly up to 92.2 µM; further: on the % scale 0 is the no-effect control and ±100 the full control effect; nearly all actives have a fitted effect of over 50% in size
Summary of the method: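 Acute toxicity screen in complete culture medium, with 24 hr compound exposure at 37 C. Viability read as cellular ATP via luciferase reaction, with tetraoctylammonium bromide (6.4pM to 92 uM) as positive control.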

[17] = Cell Viability - LYMP1-002 - Assay at 24 hr (AID 993); details: LYMP1-002 lymphoblastoid cells viability; series mostly up to 92.2 µM; further: on the % scale 0 is the no-effect control and ±100 the full control effect
Summary of the method: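 Viability was judged from intracellular ATP using a luciferase read-out, following a 24-hour compound incubation at 37 C of lymphoblastoid cells seeded at 2500 per well. Concentration-response data were fitted to the Hill equation for AC50.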

[18] = qHTS assay for small molecule agonists of the antioxidant response element (ARE) signaling pathway measured by Nrf2-dependant transcriptional activity - cell viability counter screen (AID 720653; active means well fitted curve in the direction sought with a large enough effect in the repeat runs; an effect the other way counts as inactive or inconclusive; further: on the % scale 0 is the no-effect control and ±100 the full control effect); details: ARE-bla HepG2 viability, CellTiter-Glo ATP luminescence, 16 h; stronger effect = lower value
Summary of the method: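 ARE-bla HepG2 cells (2,000/well) rested 5 hrs at 37C/5% CO2, then exposed to compounds in DMSO for 16 hrs. Viability was read in the same wells as intracellular ATP by luminescence, 30 min at room temperature after reagent addition.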

[19] = qHTS assay for cell viability of HEK293 cells (AID 743288); details: ATP luminescence (CellTiter-Glo), 18 h; max response: stronger effect = lower value; further: on the % scale 0 is the no-effect control and ±100 the full control effect; nearly all actives have a fitted effect of over 50% in size
Summary of the method: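 After 18 h compound exposure at 37 C, parental HEK293 cells (2,000/well) are lysed with CellTiter-Glo and luminescence is read following 30 min at room temperature.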

[20] = qHTS assay for cell viability of the p53RE-bla HCT-116 cell line (AID 743292); details: p53RE-bla HCT-116 viability, ATP luminescence, 16 h; series mostly up to 95 µM; further: on the % scale 0 is the no-effect control and ±100 the full control effect; nearly all actives have a fitted effect of over 55% in size
Summary of the method: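 HCT-116 p53RE-bla cells seeded 4,000/well; 5 h at 37 C; compound (DMSO) added; 16 h at 37 C; CellTiter-Glo added, 30 min RT; luminescence read.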

NC(=S)Nc1ccccc1
inactive: Potency [1] > 92 µM | Potency [2] > 92 µM | outcome [3] | caspase-3 activation [4] -3.2% and -1.82% | Potency [5] | Potency [6] | Potency [7] | Potency [8] | Potency [9] | Potency [10] | Potency [11] | Potency [12] | Potency [13] | Potency [14] | Potency [15] | Potency [16] | Potency [17] | max response [18] -3.66% and 8.32% and -3.85% | max response [19] -1.42% and -0.575% and -4.82% | Potency [20]

c1nc[nH]n1
inactive: Potency [1] > 92 µM | Potency [2] > 92 µM | outcome [3] | caspase-3 activation [4] -1.83% | Potency [5] | Potency [6] | Potency [7] | Potency [8] | Potency [9] | Potency [10] | Potency [11] | Potency [12] | Potency [13] | Potency [14] | Potency [15] | Potency [16] | Potency [17] | max response [18] 12.8% | max response [19] -0.284% | Potency [20]

C=CC1CC=CCC1 (stereo not given)
inactive: Potency [1] > 92 µM | Potency [2] > 92 µM | outcome [3] | caspase-3 activation [4] -0.281% | Potency [5] | Potency [6] | Potency [7] | Potency [8] | Potency [9] | Potency [10] | Potency [11] | Potency [12] | Potency [13] | Potency [14] | Potency [15] | Potency [16] | Potency [17] | max response [18] 1.14% and 1.26% | max response [19] -5.12% and -6.19% | Potency [20]

O=[N+]([O-])c1ccc(Cl)c(Cl)c1
inactive: Potency [1] > 92 µM | Potency [2] > 92 µM | outcome [3] | caspase-3 activation [4] -2.95% | Potency [5] | Potency [6] | Potency [7] | Potency [8] | Potency [9] | Potency [10] | Potency [11] | Potency [12] | Potency [13] | Potency [14] | Potency [15] | Potency [16] | Potency [17] | max response [18] -14.5% | max response [19] 7.83% | Potency [20]

Nc1ccc(Br)cc1
inactive: Potency [1] > 92 µM | Potency [2] > 92 µM | outcome [3] | caspase-3 activation [4] 0.277% | Potency [5] | Potency [6] | Potency [7] | Potency [8] | Potency [9] | Potency [10] | Potency [11] | Potency [12] | Potency [13] | Potency [14] | Potency [15] | Potency [16] | Potency [17] | max response [18] -4.77% | max response [19] -7.62% | Potency [20]

CCCC(=O)Cl
inactive: Potency [1] > 92 µM | Potency [2] > 92 µM | outcome [3] | caspase-3 activation [4] 4.05% | Potency [5] | Potency [6] | Potency [7] | Potency [8] | Potency [9] | Potency [10] | Potency [11] | Potency [12] | Potency [13] | Potency [14] | Potency [15] | Potency [16] | Potency [17] | max response [18] 18.2% | max response [19] 0.489% | Potency [20]

c1ccc2c(c1)CCCC2
inactive: Potency [1] > 92 µM | Potency [2] > 92 µM | outcome [3] | caspase-3 activation [4] 1.3% | Potency [5] | Potency [6] | Potency [7] | Potency [8] | Potency [9] | Potency [10] | Potency [11] | Potency [12] | Potency [13] | Potency [14] | Potency [15] | Potency [16] | Potency [17] | max response [18] -5.84% | max response [19] -7.83% | Potency [20]

C=CC(=O)OCC
inactive: Potency [1] > 92 µM | Potency [2] > 92 µM | outcome [3] | caspase-3 activation [4] -1.92% | Potency [5] | Potency [6] | Potency [7] | Potency [8] | Potency [9] | Potency [10] | Potency [11] | Potency [12] | Potency [13] | Potency [14] | Potency [15] | Potency [16] | Potency [17] | max response [18] -9.08% | max response [19] -0.244% | Potency [20]

Cc1cccc([N+](=O)[O-])c1
inactive: Potency [1] > 92 µM | Potency [2] > 92 µM | outcome [3] | caspase-3 activation [4] 2.99% | Potency [5] | Potency [6] | Potency [7] | Potency [8] | Potency [9] | Potency [10] | Potency [11] | Potency [12] | Potency [13] | Potency [14] | Potency [15] | Potency [16] | Potency [17] | max response [18] -0.821% and -5.67% | max response [19] -6% and -15.6% | Potency [20]

CCSC(=O)Cl
inactive: Potency [1] > 92 µM | Potency [2] > 92 µM | outcome [3] | caspase-3 activation [4] -2.14% | Potency [5] | Potency [6] | Potency [7] | Potency [8] | Potency [9] | Potency [10] | Potency [11] | Potency [12] | Potency [13] | Potency [14] | Potency [15] | Potency [16] | Potency [17] | max response [18] 0.254% | max response [19] -2.01% | Potency [20]

C1CCC2CCCCC2C1 (stereo not given)
inactive: Potency [1] > 92 µM | Potency [2] > 92 µM | outcome [3] | caspase-3 activation [4] -0.192% | Potency [5] | Potency [6] | Potency [7] | Potency [8] | Potency [9] | Potency [10] | Potency [11] | Potency [12] | Potency [13] | Potency [14] | Potency [15] | Potency [16] | Potency [17] | max response [18] 2.05% | max response [19] 0.933% | Potency [20]
